This is one part of a sample in which hits are shown more often than they occur.
Shiga inhibitor – Shiga toxin inhibition | Vero cells, Shiga toxin protein synthesis inhibition reporter | inhibition, % at 38.7 µM | actives 9.2% (n = 290,000) | AID 2315; in the data active = inhibition mostly above about 28%, no sharp cut-off; inactive = mostly below about 43%
NS1 function inh – blocks influenza NS1 protein function. Potency, µM (titrated, usually from 46.1 µM). actives 0.4% (n = 270,000); calls by dose curve; note: actives are rising curves; nearly all actives have a fitted effect of over 50% in size
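Recovery from NS1-induced slow growth read by OD600 in budding yeast switched to galactose assay medium (pH 6.0, -URA) at 1:100 dilution. Compound 23 nl per well; the matching strain lacking NS1 serves as control.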
AmpC inh no detg – AmpC beta-lactamase inhibition without detergent; actives 0.52% (n = 330,000); AmpC nitrocefin hydrolysis, absorbance 480 nm, 0.0001% Triton; Potency, µM (doses to about 57.1 µM), actives largely listed as inhibitors; AID 485341; note: nearly all actives have a fitted effect of over 20% in size
Target sequence (P00811 whole entry, looked up): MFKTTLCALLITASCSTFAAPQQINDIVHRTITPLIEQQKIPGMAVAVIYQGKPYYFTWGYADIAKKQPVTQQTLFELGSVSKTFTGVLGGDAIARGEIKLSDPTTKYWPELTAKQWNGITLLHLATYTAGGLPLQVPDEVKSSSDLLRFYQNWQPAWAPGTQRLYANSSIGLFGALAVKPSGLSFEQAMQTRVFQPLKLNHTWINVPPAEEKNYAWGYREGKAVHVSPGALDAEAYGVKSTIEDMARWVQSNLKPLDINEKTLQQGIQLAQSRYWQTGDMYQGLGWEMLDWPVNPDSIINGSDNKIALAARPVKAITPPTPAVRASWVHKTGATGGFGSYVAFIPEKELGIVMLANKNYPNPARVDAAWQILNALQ
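AmpC (5.3 nM in the dispensed reagent) in 20 mM phosphate pH 7.0 with 0.01% (detergent screen) or 0.0001% Triton X-100 was preincubated with compounds for 15 min at room temperature. Nitrocefin was then added from an 800 uM solution, and hydrolysis was followed at 480 nm.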
CHX counter – counter-screen for Shiga toxin inhibitors: cycloheximide protein synthesis inhibition. cell reporter, cycloheximide protein synthesis inhibition counterscreen. max response, %. actives 12% (n = 300,000); in the data active = max response mostly above about 13%, no sharp cut-off; inactive = mostly below about 14%; note: read at 38.3 µM for the half of the compounds with a filed dose
AmpC detergent – AmpC beta-lactamase inhibition with detergent present; P00811; AmpC hydrolysis of nitrocefin, absorbance 480 nm, 0.01% Triton; Potency, µM (doses to about 114 µM), actives largely listed as inhibitors; actives 0.041% (n = 370,000); note: nearly all actives have a fitted effect of over 25% in size
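20 mM phosphate pH 7.0 + 0.01% (detergent screen) or 0.0001% Triton X-100; 5.3 nM AmpC reagent; cpd preinc 15 min RT; nitrocefin (800 uM stock) to start; A480 q20 s × 4 min; Activity was normalised to no-enzyme and no-compound control wells.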
A number is an active result; n = inactive; u = inconclusive; x = not tested or not shown; + = active, no number; ! = not confirmed by another sample; [ ] = dose if it differs, or a comment. Unless noted, calls come from the whole dose curve; as a rule, active = well fitted curve in the direction sought with a large enough effect; inconclusive = small, poorly fitted or top-dose-only effect, or another doubt; inactive = no such curve, though single readings can be large; an effect the other way counts as inactive or inconclusive.

SMILES	Shiga inhibitor	NS1 function inh	AmpC inh no detg	CHX counter	AmpC detergent
O=C(COC(=O)c1cccs1)NC1CCCC1	n	n	n	20	n
Cc1ccc(OCc2cc(C(=O)NCC(C)(C)N3CCOCC3)no2)cc1C	n	n	n	n	n
CCOc1ccc(S(=O)(=O)N2CCCC(C(=O)N3CCOCC3)C2)cc1C (stereo not drawn)	n	n	n	n	n
O=C(Nc1ccccc1)c1ccc(Br)o1	+!	n	n	44	n
CC(C)(C)OC(=O)N[C@H](C(=O)OC(C)(C)C)c1ccc2ccccc2c1	x	x	n	x	n
CC1(C)CC(=O)c2cnc(NC(=O)Cc3ccc(Cl)cc3)nc2C1	n	n	n	n	n
C/C(=N\NC(=O)c1cccc([N+](=O)[O-])c1)c1cccs1	39	n	n	n	n
COc1cc(/C=N/Nc2nc3ccccc3s2)ccc1OC(=O)c1ccccc1F	+	n	n	43	n
Cc1ccc(OCc2cc(C(=O)N(C)Cc3cnc4ccccn34)no2)cc1C	n	n	n	20	n
COc1ccc(-c2cc3nc4n(c(=O)c3s2)CCCCC4)cc1	78.2	n	n	49.4	n
C/C(=N\Nc1ncc(Cl)cc1Cl)c1ccc(C#N)cc1	n	x	n	n	n
Nc1c(C(=O)Nc2cccc(F)c2)nnn1-c1ccc2c(c1)OCCO2	69.6	n	n	20.4	n
O=C(NCC1CCCO1)c1ccc(N2CCCCC2)c([N+](=O)[O-])c1 (stereo not drawn)	44.5	n	n	43.0	n
Cc1ccsc1/C=N/NC(=O)CNC(=O)c1ccccc1	n	n	n	n	n
O=C1N/C(=C/c2ccc(N3CCCC3)cc2)C(=O)N1c1ccccc1	49	n	n	17	n
COc1ccc(-n2c(=O)c3ccccc3n(CC(=O)NCCc3ccc(OC)c(OC)c3)c2=O)cc1	x	x	x	x	n
Cc1ccn2c(=O)cc(COc3ccc(NC(=O)COc4ccc(Cl)cc4)cc3)nc2c1	x	x	x	x	n
COc1cc(-c2nnc(CSc3nnc(N)s3)o2)cc(OC)c1OC	n	n	n	n	n
CCc1ccc(C(=O)/C=C2\Sc3ccccc3NC2=O)cc1	88	n	n	50	n
CCOC(=O)C1CCCN(C(=O)CN2C(=O)c3ccccc3C2=O)C1 (stereo not drawn)	n	n	n	n	n
S=C1NC2(CCCCC2)NN1c1ccccc1	n	x	n	n	u
CCC(C)(C(=O)NC1CCCCC1)N(CC1CCCO1)C(=O)CNC(=O)c1ccccc1 (stereo not drawn)	n	n	n	n	n
O=C(NCCN1C(=O)CSC1=O)c1ccccc1	n	n	n	n	n
N#CC(C#N)=NNc1ccc(S(=O)(=O)N2CCCCC2)cc1	n	n	n	n	n
COc1ccc(CNC(=O)Cc2cccs2)cc1	60.8	n	n	43.1	n
SMILES	Shiga inhibitor	NS1 function inh	AmpC inh no detg	CHX counter	AmpC detergent
c1ccc2c(c1)CN1CCCC1=N2	n	n	n	n	n
CC(C)(C)OC(=O)CN1C(=O)S/C(=C\c2ccc(-c3cccc(C(=O)O)c3)o2)C1=O	118	n	n	27	n
Cc1ccc(CN2CCN(Cc3ccc(C)o3)[C@@H](C)C2)o1	x	n	x	x	x
CC(C)C[C@H](NC(=O)C1CC(=O)N(c2ccc(F)cc2)C1)C(=O)N1CCCCC1 (stereo partly drawn)	n	n	n	n	u
CCOC(=O)c1ccc(NC(=O)c2ccc3c(c2)C(=O)N(Cc2cccnc2)C3=O)cc1	n	n	n	n	n
O=C(CCCOc1ccccc1)NCCc1ccccc1	n	n	n	14.2	n
CC(C)[C@H](NC(=O)c1ccccc1)C(=O)NCCc1ccccc1	n	n	n	n	n
CC1(C)CC(=O)C/C(=N/Nc2nc3ccccc3s2)C1	43	x	n[11.4 µM]	40	n
Cc1cc(C(=O)N/N=C/c2ccc(O)c(O)c2O)c(C)n1-c1ccccc1	73	x	n	54	n
Cc1cc(C(=O)N2CCCC(N3CCN(c4cccc(C(F)(F)F)c4)CC3)C2)nn1C (stereo not drawn)	n	n	n	n	n
Cc1ccc(Nc2nc(N)nc(CSC(=S)N3CCOCC3)n2)c(C)c1	71.7	n	n	33.5	n
O=C(NC(=S)Nc1ncccn1)c1ccc(F)cc1	70	n	n	49	n
CC(CCN(C)C)OC(=O)c1ccc(C(C)c2ccccc2)o1 (stereo not drawn)	n	n	n	18	n
COCCCNc1ncnc2c1nnn2C	x	x	x	x	n
